Source: PubChem BioAssay (Tox21)
Unmarked numbers belong to inactive results. Activity calls are given as the source filed them. Calls follow the shape of the dose curve; as a rule, active = well fitted curve in the direction sought with a large enough effect in the repeat runs; inconclusive = weak or mixed curves; inactive = flat fitted curve, though single readings scatter.

Experiment: qHTS assay to test for compound auto fluorescence at 590 nm (red) in HepG2 cell free culture (AID 720684)
Conditions: cell-free medium autofluorescence, red 540/590 nm; series mostly up to 91.3 µM; fluorescence, % of Rose Bengal: at the top concentration
From the text: U.S. Tox21 Program National Center for Advancing Translational Sciences [NCATS] NIH Chemical Genomics Center [NCGC] U.S. Environmental Protection Agency [EPA] National Institutes of Environmental Health Sciences [NIEHS] National Toxicology Program [NTP] U.S. Food and Drug Administration [FDA] Tox21 Assay Overview: Compound auto fluorescence often interferes with screening of the compound library against various biological targets and signaling pathways. Some of these compounds may have fluorophoric properties. Such properties may interfere with the assay outputs resulting in false positives and/or negatives. To decrease such complications and ensure the compound activities are relevant in terms of biological response, the Tox21 10K compound library was screened for auto fluorescence. From the fluorophores used as reporter signals in our screening assays, the auto fluorescence equivalencies of compounds against three fluorophores have been evaluated: Triamterene, Fluorescein and Rose Bengal sodium for blue, green and red fluorescence, respectively. The fluorescence intensities were measured using Excitation/Emission wavelengths at 405/460nm, 485/535nm and 540/590nm for blue, green and red labels, respectively. This assay includes the red fluorescence data.
Tox21 Assay Protocol Summary: 5 uL of culture medium (MEM containing 10% FBS) per well was dispensed into black wall/clear bottom 1536-well plates using a Multidrop Combi Dispenser (ThermoFisher Scientific, Waltham, MA). After 23 nL compound or DMSO vehicle was transferred into assay plate by a pintool work station (Kalypsys, San Diego, CA), fluorescence intensities in the assay plates were measured by an Envision (PerkinElmer, Shelton, CT) plate reader using three labels for measuring blue, green and red fluorescence at […] 460, 535 and 590nm respectively.
% is scaled to controls: 0 for no effect and ±100 for the full control effect.

Row | Structure (SMILES) | outcome | fluorescence, % of Rose Bengal [%]
1 | CCCCCCOCCO | inactive | 
2 | C=C(C)C(=O)OCCOCCOCCOC(=O)C(=C)C | inactive | 
3 | O=P(OC(CCl)CCl)(OC(CCl)CCl)OC(CCl)CCl | inactive | 
4 | ON=C1CCCCC1 | inactive | 
5 | C=C(C)C(=O)O[C@H]1C[C@@H]2CC[C@@]1(C)C2(C)C | inactive | 
6 | CC1=CCC2CC1C2(C)C (stereo not given) | inactive | 
7 | C=C(C)C(=O)Nc1ccc(Cl)c(Cl)c1 | inactive | 
8 | CCC(O)OCCCOC (stereo not given) | inactive | 
9 | O=C(O)[C@H](O)[C@@H](O)[C@H](O)[C@H](O)CO | inactive | 
10 | CCCCCCCCCCCCOCCO |  | -0.198
11 | O=C(O)c1cc(C(=O)O)cc(S(=O)(=O)O)c1 | inactive | 
12 | CCCCCCCCCCCCc1ccccc1 | inactive | 
13 | OC[C@H]1O[C@@](CO)(O[C@H]2O[C@H](CO)[C@@H](O)[C@H](O)[C@H]2O)[C@@H](O)[C@@H]1O | inactive | 
14 | CCCCCCCCC/C=C/CC1CC(=O)OC1=O (stereo not given) | inactive | 
15 | Oc1cccc2ccccc12 | inactive | 
16 | C[C@H]1C[C@H]2[C@@H]3CCC4=CC(=O)C=C[C@]4(C)[C@@]3(F)[C@@H](O)C[C@]2(C)[C@@]1(O)C(=O)CO | inactive | 
17 | COc1cc(Cc2cnc(N)nc2N)cc(OC)c1OC | inactive | 
18 | COc1ccc(Nc2ccccc2)c(C)c1 | inactive | 
19 | O=C(O)c1cc(O)c(O)c(O)c1 | inactive | 
20 | CCOC(=O)NNc1nncc2ccccc12 | inactive | 

Row | Structure (SMILES) | outcome | fluorescence, % of Rose Bengal [%]
21 | O=C1CCC(N2C(=O)c3ccccc3C2=O)C(=O)N1 (stereo not given) | inactive | 
22 | CCc1ccc(CCOc2ccc(CC3SC(=O)NC3=O)cc2)nc1 (stereo not given) | inactive | 
23 | O=C(O)c1ccc(C(=O)O)cc1 | inactive | 
24 | CSCCC=O | inactive | 
25 | c1ccc2c(c1)ccc1ccccc12 | inactive | 
26 | COS(C)(=O)=O | inactive | 
27 | Cc1cccc(O)c1 | inactive | 
28 | OCC(CO)(CBr)CBr | inactive | 
29 | O=S1(=O)CC=CC1 | inactive | 
30 | O=C(O)c1ccccc1C(c1ccc(O)cc1)c1ccc(O)cc1 |  | 0.0797
31 | CCN(CC)c1ccc(C(=O)c2ccccc2C(=O)O)c(O)c1 | inactive | 
32 | C=CCNC(N)=S | inactive | 
33 | O=C(O)CCCCCCCCCCC(=O)O | inactive | 
34 | O=c1[nH]nnc2ccccc12 | inactive | 
35 | CN(C)CCC(c1ccccc1)c1ccccn1 (stereo not given) | inactive | 
36 | CC(C)(C)[C@@H](O)[C@@H](Cc1ccc(Cl)cc1)n1cncn1 | inactive | 
37 | Cc1ccc(N(C)C)cc1 | inactive | 
38 | CCCCC(CC)COC(=O)CS (stereo not given) | inactive | 
39 | CCCCCOC(C)=O | inactive | 
40 | CCCCCCCCCCCCS | inactive | 
